# Data taken from PubChem BioAssay (NCATS).
# Records with an inconclusive call do not appear. The source made the active and inactive calls. Calls follow the shape of the dose curve; as a rule, active = well fitted curve in the direction sought with a large enough effect; inconclusive = small, poorly fitted or top-dose-only effect, or effect the other way, or another doubt; inactive = no such curve, though single readings can be large or run the other way.
# Target: Transient receptor potential cation channel subfamily V member 1 (Homo sapiens) (UniProt Q8NER1)
# Assay: HTS Assay for Compounds that Act as Enhancers of the Vanilloid Receptor 1 (AID 488979)
# Details: TRPV1-expressing cells, enhancer of channel activity; series mostly up to 41.7 µM
# Excerpt: The transient receptor potential ion channel, family V, number 1, (TRPV1) is one of the most important molecular transducers of painful stimuli and a potential target for analgesic drug development. Although recent clinical trials with orthosteric antagonists have not produced a successful drug because of a hyperthermia side effect and their tendency to block thermal noxious pain, this ion channel is undeniably well placed in the pain pathway, and the idea of blocking pain signals before they enter the CNS is an excellent concept and of proven efficacy when TRPV1 agonists are used. We propose a new approach involving allosteric modulation to impose an activity-dependent constraint within the context of inflammation and tissue damage that would alter the responsiveness of the channel in a way that an orthosteric vanilloid antagonist cannot achieve. We believe that the allosteric modulator approach has not been explored for this target.
# The main goal of this proposal is to identify additional, new, potent allosteric modulators of TRPV1 that can be used to investigate TRPV1 function. Our recent report provides evidence of proof of concept, but the compounds are just at the edge of utility in terms of potency. […] The question of whether they can be used as analgesic agents is complex, but if suitable compounds are identified then testing for analgesic properties will be conducted.
# Upon TRPV1 activation in TRPV1 cells, the channel opens and extracellular cations flow through the channel into the cytosol. A calcium binding dye (Fluo-8) becomes fluorescent when bound to calcium. This dye is pre-loaded into cells and is used as a marker for calcium influx.
# The amount of accumulated calcium is precisely quantified using the FDSS kinetic reader and the calcium dye.
# For the HTS assay, freshly prepared cells are plated at a density of 2000/well in 3 ul medium in 1536-well plates and cultured overnight at 35.5C. Cells will be loaded with 1 ul of the homogeneous calcium dye (ABD Bioquest) at room temperature for 40 to 90 minutes. Plates will be loaded into the FDSS kinetic reader and a 1 sec / cycle for 10 second baseline signal will be measured. Compound library will then be added with a pintool at 23 nl and measured kinetically for 3 minutes. This portion of the read is considered the agonist portion of the screen. Following the 3 minutes of incubation, an on board pipettor will deliver 1 ul of capsaicin for a final concentration equal to the EC20. Signal will be measured kinetically for an additional 2 minutes. This portion of the read is considered the allosteric enhancer portion of the screen.
# The FDSS reader has a standard filter set capable of measuring calcium bound Fluo-8 (ex=480 and em=520 nm).
# Chain of Transient receptor potential cation channel subfamily V member 1 (Homo sapiens) (Q8NER1 whole entry, looked up): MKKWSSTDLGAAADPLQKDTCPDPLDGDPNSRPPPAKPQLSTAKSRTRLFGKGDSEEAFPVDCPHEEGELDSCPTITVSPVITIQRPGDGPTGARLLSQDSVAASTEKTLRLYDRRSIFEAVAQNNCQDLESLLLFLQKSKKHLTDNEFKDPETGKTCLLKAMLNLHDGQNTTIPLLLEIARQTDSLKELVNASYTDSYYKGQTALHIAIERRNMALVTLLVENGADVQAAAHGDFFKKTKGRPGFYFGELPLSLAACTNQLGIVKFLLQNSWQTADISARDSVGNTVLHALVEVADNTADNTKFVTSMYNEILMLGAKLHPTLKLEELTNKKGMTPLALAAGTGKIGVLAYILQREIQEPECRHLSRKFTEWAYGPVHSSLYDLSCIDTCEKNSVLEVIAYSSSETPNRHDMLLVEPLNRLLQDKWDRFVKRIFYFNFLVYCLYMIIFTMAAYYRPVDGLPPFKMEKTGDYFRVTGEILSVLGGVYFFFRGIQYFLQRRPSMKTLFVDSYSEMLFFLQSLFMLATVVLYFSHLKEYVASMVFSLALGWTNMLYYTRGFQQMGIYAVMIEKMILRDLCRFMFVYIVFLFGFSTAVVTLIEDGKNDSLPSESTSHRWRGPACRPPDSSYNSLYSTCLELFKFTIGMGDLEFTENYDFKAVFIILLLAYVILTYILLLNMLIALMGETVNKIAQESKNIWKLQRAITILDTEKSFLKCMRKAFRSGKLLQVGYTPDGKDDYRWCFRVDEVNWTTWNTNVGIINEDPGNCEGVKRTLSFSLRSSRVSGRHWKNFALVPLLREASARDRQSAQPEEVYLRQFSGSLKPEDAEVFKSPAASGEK
row,SMILES,outcome
1,C=CCN1CC[C@@]2(C)c3cc(O)ccc3CC1[C@@H]2C,inactive
2,Oc1cc2c(cc1O)[C@H]1c3ccccc3CNC1CC2 (stereo not given in full),inactive
3,COC(=O)C(N)CCCN=C(N)N[N+](=O)[O-] (stereo not given),inactive
4,CN1CCC23CCCC[C@H]2C1Cc1ccc(O)cc13 (stereo not given in full),inactive
5,CCCN1CCc2cc(O)cc3c2C1Cc1ccc(O)c(O)c1-3 (stereo not given),inactive
6,CC12CCC3C(CCC4=C(O)C(=O)CCC43C)C1CCC2=O (stereo not given),inactive
7,COc1ccc2c3c1O[C@H]1C(=O)CC[C@@]4(O)C(C2)N(CC2CC2)CCC314 (stereo not given in full),inactive
8,Oc1ccc2c3c1O[C@H]1[C@@H](O)CC[C@@]4(O)C(C2)N(CC2CCC2)CCC314 (stereo not given in full),inactive
9,CCCC[N+]1(C)C2CC(OC(=O)C(CO)c3ccccc3)CC1C1OC12 (stereo not given),inactive
10,CCC(CO)NC(=O)[C@@H]1C=C2c3cccc4[nH]cc(c34)C[C@H]2N(C)C1 (stereo not given in full),inactive
11,COc1cc(C=C(C#N)C#N)cc(O)c1O,inactive
12,CCCN(CCC)C(=O)Cc1c(-c2ccc(Cl)cc2)nc2c(Cl)cc(Cl)cn12,inactive
13,C=CCN1CCc2cccc3c2C1Cc1ccc(O)c(O)c1-3 (stereo not given),inactive
14,C[C@]12CC[C@H]3[C@@H](CCC4C[C@H](O)CC[C@@]43C)[C@@H]1CC[C@@H]2O (stereo not given in full),inactive
15,N#CC(=Cc1ccc(O)c(O)c1)C(N)=S,inactive
16,C#CCN(C)C(C)Cc1ccccc1 (stereo not given),inactive
17,CCCN1CCc2cccc3c2C1Cc1ccc(O)c(O)c1-3 (stereo not given),inactive
18,CCc1c(C(=O)OC)ncc2[nH]c3cc(OC)c(OC)cc3c12,inactive
19,CC[C@@H](CO)NC(=O)[C@H]1C=C2c3cccc4c3c(cn4C)C[C@H]2N(C)C1,inactive
20,O=C(O)C1C2CCC(O2)C1C(=O)O (stereo not given),inactive

row,SMILES,outcome
1,CCN1C[C@]2(C)CC[C@H](O)[C@@]34[C@@H]5C[C@@H]6[C@@H](OC)C[C@@](O)(C5[C@H]6O)[C@@H](C[C@@H]23)[C@@H]14,inactive
2,CCCN1CCC[C@@H]2Cc3n[nH]cc3C[C@H]21,inactive
3,C[C@H]1OC[C@@H](C[N+](C)(C)C)O1,inactive
4,CCNC(=O)[C@H]1O[C@@H](n2cnc3c(N)ncnc32)[C@H](O)[C@H]1O,inactive
5,CCCN(CCC)[C@@H]1CCc2c(F)ccc(O)c2C1,inactive
6,CCN(CC)C(=O)N[C@@H]1C[C@@H]2c3cccc4[nH]cc(c34)C[C@H]2N(C)C1,inactive
7,CC(C)[C@@]1(NC(=O)[C@@H]2C[C@@H]3c4cccc5[nH]cc(c45)C[C@H]3N(C)C2)O[C@@]2(O)C3CCCN3C(=O)[C@H](Cc3ccccc3)N2C1=O (stereo not given in full),inactive
8,C[C@]12CC[C@H](OS(=O)(=O)O)CC1=CCC1C2CC[C@]2(C)C(=O)CC[C@@H]12 (stereo not given in full),inactive
9,COc1ccc2c(c1O)-c1cccc3c1C(C2)N(C)CC3 (stereo not given),inactive
10,C[C@H]1C2Cc3ccc(O)cc3[C@]1(C)CCN2CC1CC1,inactive
11,CCCN1CCC[C@@H](c2cccc(C#N)c2)C1,inactive
12,C[C@]12CC[C@@H](O)CC1CCC1C2CC[C@]2(C)C(=O)CC[C@@H]12 (stereo not given in full),inactive
13,NNCc1cccc(O)c1,inactive
14,CN1C[C@@H](CS(=O)(=O)N(C)C)C[C@@H]2c3cccc4c3c(cn4C)C[C@H]21,inactive
15,Nc1ncnc2c1ncn2[C@@H]1O[C@H](COP(=O)(O)CP(=O)(O)OP(=O)(O)O)[C@H](O)[C@H]1O,inactive
16,C[C@]12CC[C@H](O)CC1=CCC1C2CC[C@]2(C)C(=O)CC[C@@H]12 (stereo not given in full),inactive
17,C[N+]1(C)C2CC(OC(=O)C(CO)c3ccccc3)CC1C1OC12 (stereo not given),inactive
18,CCCN1CCCC(c2cccc(O)c2)C1 (stereo not given),inactive
19,CC1Cc2cc3c(cc2C(c2ccc(N)cc2)=NN1)OCO3 (stereo not given),inactive
20,COc1cc(C[C@@H](C)N)c(OC)cc1I,inactive
